PP1 counter: counter-screen for PP5 inhibitors: inhibitors of human PP1-alpha; P62136; purified PP1alpha, OMFP fluorescence; inhibition, % at 6.7 µM; 320,000 compounds, 0.9% hits;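 active = inhibition above the mean inhibition of all tested compounds plus 3 SD, computed separately for each screening campaign, cut at about 15% in these data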
Mdm2 MdmX PPI: human Mdm2/MdmX binding inhibition; O15151+Q00987; SaOS-2 split-luciferase Mdm2/MdmX complementation, luminescence; inhibition, % at 8 µM; 330,000 compounds, 3% hits;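 active = inhibition of at least 50% at 8 µM in the primary screen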
Target sequence (O15151 whole entry, looked up): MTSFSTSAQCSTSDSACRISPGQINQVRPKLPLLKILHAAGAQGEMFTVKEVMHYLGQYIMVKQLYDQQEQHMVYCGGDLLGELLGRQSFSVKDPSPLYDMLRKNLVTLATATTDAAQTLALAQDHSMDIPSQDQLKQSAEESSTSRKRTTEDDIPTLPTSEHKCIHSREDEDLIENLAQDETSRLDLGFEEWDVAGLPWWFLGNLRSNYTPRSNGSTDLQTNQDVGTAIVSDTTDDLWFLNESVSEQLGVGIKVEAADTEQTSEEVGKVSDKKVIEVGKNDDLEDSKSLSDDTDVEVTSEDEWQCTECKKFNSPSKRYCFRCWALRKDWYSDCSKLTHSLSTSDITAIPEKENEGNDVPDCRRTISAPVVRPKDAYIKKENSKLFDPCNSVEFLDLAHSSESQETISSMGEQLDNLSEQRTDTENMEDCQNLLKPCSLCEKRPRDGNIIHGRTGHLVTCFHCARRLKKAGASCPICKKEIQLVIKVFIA
Target sequence (Q00987 whole entry, looked up): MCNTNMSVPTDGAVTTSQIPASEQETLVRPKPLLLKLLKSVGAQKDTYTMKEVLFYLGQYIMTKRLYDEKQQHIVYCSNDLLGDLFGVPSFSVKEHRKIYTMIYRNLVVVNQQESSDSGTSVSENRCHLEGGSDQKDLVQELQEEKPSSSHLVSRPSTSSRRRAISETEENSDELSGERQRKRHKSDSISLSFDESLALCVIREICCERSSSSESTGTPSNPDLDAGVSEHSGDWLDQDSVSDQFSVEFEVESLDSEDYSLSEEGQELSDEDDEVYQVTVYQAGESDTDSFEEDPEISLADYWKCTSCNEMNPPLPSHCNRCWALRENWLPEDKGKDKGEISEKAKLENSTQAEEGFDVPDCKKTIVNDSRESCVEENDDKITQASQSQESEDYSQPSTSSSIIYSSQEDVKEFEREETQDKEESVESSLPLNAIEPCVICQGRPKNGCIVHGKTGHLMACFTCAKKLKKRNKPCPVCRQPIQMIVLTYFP
PP5 inh: blocks human protein phosphatase 5 activity; P53041; purified PP5c, OMFP substrate fluorescence; inhibition, % at 6.7 µM; 320,000 compounds, 0.18% hits;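 active = inhibition above the campaign's mean inhibition across all tested compounds plus 3 SD, cut at about 9.5% in these data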
Calb FLC: affects C. albicans growth with fluconazole | C. albicans CaCi-2 (fluconazole-resistant clinical isolate) + fluconazole, Alamar Blue growth, 48 h | growth inhibition, % (concentration not given with the values) | 300,000 compounds, 0.57% hits;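 active = growth inhibition above about 58% in most replicates, limit read from the data, passing the limit was not always enough; inconclusive = exactly half the replicates above a set limit; inactive = most replicates below a set limit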;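 also: all wells also contain fluconazole at 8 µg/ml as a sub-toxic cotreatment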
CSC inhib: cancer stem cell inhibition; cancer stem cell-like cells viability, luminescence; inhibition, % at 7.5 µM; 300,000 compounds, 1.1% hits; AID 2717; in the data active = inhibition above about 75%; inconclusive = no clear call, values can overlap the other calls; tested in HMLE shEcad cells
Beta cell apopt: blocks beta cell apoptosis; INS-1E cytokine-induced death, ATP luminescence, 48 h; percent of positive-control rescue, neutral wells zero; 300,000 compounds, 0.8% hits; AID 435005; protection from apoptosis, % (no concentration beside the values);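 active = Every replicate reaches about 75%, or at least half do and their mean reaches it too, limit read from the data; inconclusive = At least half of replicates reach the limit but their mean does not; inactive = Under half of replicates reach the limit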;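 also: higher means more ATP so stronger rescue from cytokine killing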
Mdm2-MdmX conf: confirmation of human Mdm2/MdmX interaction inhibitors. Mdm2-MdmX binding, luminescent assay. inhibition, % at 8 µM. AID 489028. 10,000 compounds, 55% hits. shares compounds with Mdm2 MdmX PPI; in the data active = inhibition above about 40%
FLuc counter: inhibits full-length luciferase, flagging false Mdm2/MdmX hits | shares compounds with Mdm2 MdmX PPI | SaOS-2 full-length luciferase counterscreen, luminescence | inhibition, % at 8 µM | 6,200 compounds, 77% hits | AID 504607;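 active = mean inhibition at 8 µM reaching about 37%, which flags the compound as non-specific, limit read from the data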;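 also: p53-null SaOS-2 cells with luciferase driven by a doxycycline-inducible promoter; compound on cells about two nights before reading with doxycycline added after day one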
Hits are given with their value; - = inactive; ? = inconclusive; . = no result shown. An excerpt weighted towards active compounds, which were near 4.9% of everything screened.

SMILES	PP1 counter	Mdm2 MdmX PPI	PP5 inh	Calb FLC	CSC inhib	Beta cell apopt	Mdm2-MdmX conf	others
COc1ccc(C(=O)N(Cc2ccccc2)Cc2cc3cc4c(cc3[nH]c2=O)OCCO4)cc1	-	51	-	-	-	-	65	FLuc counter=51
NC(=O)[C@@H]1CC2(CC(c3cccc(NC(=O)COc4ccc(Cl)cc4)c3)=NO2)CN1C(=O)COc1ccc(Cl)cc1 (stereo partly drawn)	-	59	-	-	-	-	-
COc1ccccc1-n1c(C)c(C(C)=O)c2cc(O)ccc21	-	-	-	-	-	-	.
Cc1nc(C(=O)NCCO)cc2c1[nH]c1ccccc12	.	-	.	-	-	-	.
CCOC(=O)N1CCN(S(=O)(=O)Cc2ccccc2)CC1	-	-	-	-	-	-	.
CCCNC(=O)c1ccc(N2CCC3(CC2)CC(c2cccc(Br)c2)=NO3)c(NC(=O)c2ccc(Cl)c([N+](=O)[O-])c2)c1	-	60.6	-	-	-	-	-
COc1ccc(/C=C2/SC(=O)N(CCC(=O)Nc3ccc(C)cc3)C2=O)cc1OC	-	-	-	-	-	-	.
COc1ccc(CNC(=O)c2ccc(Cn3cc(Cl)cn3)o2)cc1	-	-	-	-	-	.	.
CCCC(=O)NC(c1ccccc1)c1ccc2cccnc2c1O (stereo not drawn)	-	79	-	86	108	99	89	FLuc counter=49
COc1ccc(OCCCn2cc(/C=C3/C(=N)N4C=C(C)SC4=NC3=O)c3ccccc32)cc1	-	65	-	-	-	-	71	FLuc counter=69
CCOC(=O)C1CCCN(C(=O)c2ccc3nc(-c4cccc(OC)c4)oc3c2)C1 (stereo not drawn)	-	53	-	-	-	-	79	FLuc counter=113
COc1ccc(OC)c(C(C(=O)NC2CCCCC2)N(C(=O)c2ccccn2)c2cccnc2)c1 (stereo not drawn)	-	-	-	-	.	-	.
Cc1ccc(-c2nnc(Sc3nc4ccccc4o3)c3ccccc23)cc1	-	52.9	-	-	?	-	-
CC(C)(C)c1ccc(NC(=O)NC2CCCc3ccccc32)cc1 (stereo not drawn)	-	70	-	-	-	-	53	FLuc counter=70
Cc1[nH]c2ccccc2c1/C=N/n1cnnc1	-	-	-	-	-	-	.
S=C(Nc1ccc(Nc2ccccc2)cc1)NN1CCOCC1	-	-	-	-	-	-	.
Cc1c(C)c2c(OCC(=O)Nc3cccnc3)cc3c(c2oc1=O)CCC(C)(C)O3	-	-	-	-	-	-	.
Cc1ccc(-n2cc(CN3CCC(CO)(Cc4ccccc4)CC3)cn2)cc1	-	-	-	-	-	-	.
Nc1ccc(C#Cc2c(-c3ccsc3)oc3ccc(N4CCOCC4)cc23)cc1	-	-	-	-	-	.	.
CC(C)Cc1nnc(NC(=O)CCC(=O)N2CCN(Cc3ccccc3)CC2)s1	-	-	-	-	-	-	.
Cc1ccc(NC(=O)c2cc3c(s2)CCCC3)cc1S(=O)(=O)Nc1ccccc1Cl	-	-	-	-	-	-	.
Cc1ccc(Nc2nc(N)nc(CCl)n2)c(C)c1	-	95.5	-	-	-	-	100.1	FLuc counter=53.4
O=C(NCC(c1ccco1)N1CCc2ccccc21)C(=O)Nc1ccccc1F (stereo not drawn)	-	-	-	-	-	-	.
COc1ccc(S(=O)(=O)Nc2cc3c(C(C)=O)c(C)oc3c3ccccc23)cc1	-	67	-	-	-	.	70	FLuc counter=80
O=C(NCc1ccccc1)c1onc(CSc2ccccc2)c1C(=O)NCC1CC1	16	55	-	-	-	-	50	FLuc counter=81
SMILES	PP1 counter	Mdm2 MdmX PPI	PP5 inh	Calb FLC	CSC inhib	Beta cell apopt	Mdm2-MdmX conf	others
CC(=O)Nc1ccc(Nc2nc(-c3c(C)nc4ccccn34)cs2)cc1	-	66.2	-	-	-	-	46.9	FLuc counter=66.0
COc1ccc(CCn2c(=N)c(C(=O)NCC3CCCO3)cc3c(=O)n4cccc(C)c4nc32)cc1 (stereo not drawn)	-	53	-	-	-	-	-
CC1CCCN(c2ncnc3c2cnn3-c2ccc(Cl)cc2)C1 (stereo not drawn)	-	96	-	-	-	-	95	FLuc counter=42
c1ccc(CCc2nn3c(-c4ccncc4)nnc3s2)cc1	-	69	-	-	.	.	59	FLuc counter=-
C=COCCNC(=S)N1CCOCCOCCN(C(=S)NCCOC=C)CCOCC1	-	-	-	-	-	-	.
COc1ccc(Nc2nnc(SCC(=O)NC(=O)Nc3ccc4c(c3)OCCO4)s2)cc1	-	62	-	-	-	-	-
O=c1c2ccccc2nc2n1CCCCC2	-	-	-	-	-	-	.
COc1cccc(C(NC(C)=O)c2ccc3cccnc3c2O)c1 (stereo not drawn)	-	82	-	80	-	82	80	FLuc counter=-
COc1ccc(-c2csc(/C(C#N)=C\c3ccc(OC)c([N+](=O)[O-])c3)n2)cc1	-	54	-	-	-	-	-
CCOC(=O)c1c(N)sc2c1CCN(CCc1ccccc1)C2	-	-	-	-	-	-	.
O=C1CSC(c2ccccc2)N1Cc1ccccc1 (stereo not drawn)	-	-	-	-	-	-	.
Nc1c(C(=O)NCc2ccc3c(c2)OCO3)nnn1Cc1ccc(Br)cc1	-	-	-	-	-	-	.
O=C(CSc1nc2cc([N+](=O)[O-])ccc2n1-c1ccccc1)NCc1ccc2c(c1)OCO2	-	56	-	-	-	-	-
CC(=O)c1c(C)[nH]c(C(=O)Nc2cccc(S(=O)(=O)N3CCCCC3)c2)c1C	-	72	-	.	-	-	-
O=C(NCc1ccc(F)cc1)c1ccc2c(c1)S(=O)(=O)c1ccccc1C2=O	-	-	-	-	-	-	.
COCC(=O)NC1(c2nnnn2CCOC(=O)Nc2ccc(Cl)cc2)CCCCC1	-	-	-	-	-	-	.
CCOCCCNC(=O)/C(C#N)=C/c1ccc(Cl)c([N+](=O)[O-])c1	-	73	-	-	-	-	-
CN(C)C(=O)c1ccc(Nc2ncnc3sc4c(c23)CCCCC4)cc1	-	-	-	-	-	-	.
Cc1cccc(/C=C/C(=O)c2ccc([N+](=O)[O-])o2)c1	-	100	-	-	-	117	100	FLuc counter=53
COc1ccccc1C(=O)Nc1ccnn1C1CCN(Cc2ccc3nonc3c2)CC1	-	-	-	-	-	-	.
Clc1ccc(-c2nnc(Sc3nc4ccccc4o3)c3ccccc23)cc1	-	61.0	-	-	-	-	-

Screening results (PubChem BioAssay)
